Results on 18 compounds are retold here after PubChem BioAssay (NCATS).

Assay [1] is described as follows: Quantitative High-Throughput drug screen in 47 multiple myeloma cell lines against the NCATS MIPE library collection: FR4_PLB cell viability assay (AID 1918924; note: nearly all actives have a fitted effect of over 35% in size; note: potency is the fitted concentration of half-maximal effect). The method in brief:
(§1)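 Steps: seed 500 cells per well; pin-transfer MIPE 4.0 library; incubate 48 h at 37C, 5% CO2, humidified; add CellTiter-Glo, 5 min room temperature; read luminescence.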

Assay [2] can be described thus: Quantitative High-Throughput drug screen in 47 multiple myeloma cell lines against the NCATS MIPE library collection: Delta47_JCRB cell viability assay (AID 1918925; note: nearly all actives have a fitted effect of over 45% in size; note: potency is the fitted concentration of half-maximal effect). The method in brief: (§2)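 CellTiter-Glo luminescence (ATP) after 48 h compound exposure, 37C/5% CO2; 500 cells/well; MIPE 4.0 approved/investigational drugs pinned in; DMSO = 100%, media only = 0% viability.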

The nature of assay [3]: Quantitative High-Throughput drug screen in 47 multiple myeloma cell lines against the NCATS MIPE library collection: AMO1_DSMZ cell viability assay (AID 1918927; note: nearly all actives have a fitted effect of over 30% in size; note: potency is the fitted concentration of half-maximal effect). The method in brief:
as §2

Assay [4] can be described thus: Quantitative High-Throughput drug screen in 47 multiple myeloma cell lines against the NCATS MIPE library collection: ARP1_JJKsccF8 cell viability assay (AID 1918928; note: nearly all actives have a fitted effect of over 40% in size; note: potency is the fitted concentration of half-maximal effect). The method in brief: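 Cell viability inhibition in this qHTS is measured via ATP content (CellTiter-Glo) after 48 h drug exposure at 37 °C. Wells hold 500 cells; DMSO-treated wells define 100% and medium-only wells 0%.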

A short description of assay [5]: Quantitative High-Throughput drug screen in 47 multiple myeloma cell lines against the NCATS MIPE library collection: ARD_JJKsccE7 cell viability assay (AID 1918929; note: potency is the fitted concentration of half-maximal effect). The method, boiled down: as §2
Assay [6] is described as follows: Quantitative High-Throughput drug screen in 47 multiple myeloma cell lines against the NCATS MIPE library collection: Karpas620_DSMZ cell viability assay (AID 1918959). Note: nearly all actives have a fitted effect of over 30% in size. Note: potency is the fitted concentration of half-maximal effect. The method in brief:
as §1

For assay [7], the target named is Luciferin 4-monooxygenase (Photinus pyralis) (UniProt P08659). In words: Primary firefly luciferase (FLuc) qHTS assay for identification of artifact compounds. (AID 1845220). Note: nearly all actives have a fitted effect of over 60% in size. The note with it: outcome: dose series up to 54.1 µM. The method, boiled down: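 D-luciferin and ATP (10 uM each, final) in Tris acetate buffer pH 7.6 were incubated with compounds for 15 min at room temperature. The reaction was started with 10 nM Photinus pyralis luciferase and luminescence read after 5 min. Percent inhibition was fitted to a 4-parameter Hill equation.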

The nature of assay [8]: Primary fluorescence-based thiol-reactive (MSTI) qHTS assay for identification of artifact compounds. (AID 1845221).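 Note: series mostly up to about 54 µM; thiol-reactive compounds lower the probe fluorescence signal; nearly all actives have a fitted effect of over 65% in size.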 The method, boiled down:
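MSTI probe at 4 uM final in 2% DMSO/PBS pH 7.4; compounds, 1 h at room temperature in dark. Fluorescence Ex/Em 525/598 nm, normalised to Acetyl-MSTI and MSTI, fitted to 4-parameter Hill.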
For orientation: In qHTS, concentration-response curves come from the screen itself.

The subject of assay [9] is Nanoluciferase (engineered Oplophorus gracilirostris luciferase). As to the kind of experiment: Primary Nanoluciferase (NLuc) qHTS assay for identification of artifact compounds. (AID 1845222). Note: series mostly up to about 54 µM. The method in brief: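 Diluted conditioned medium from NLuc-expressing S16 cells treated with compounds for 15 min at room temperature, then Nano-Glo substrate added; luminescence read after 5 min. Percent inhibition versus no-enzyme and DMSO controls fitted to 4-parameter Hill equation.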

The nature of assay [10]: Primary redox qHTS assay for identification of artifact compounds. (AID 1845223). The method, boiled down:
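Redox-cycling detection via DTT (250 uM final) oxidation coupled to Amplex Red (25 uM)/HRP (250 mU/mL) in HBSS. 15 min preincubation plus 30 min after DTT, room temperature. Ex/Em 525/598 nm; 4-parameter Hill fit against DMSO and 10 uM DA3003.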

Molecules are shown by their SMILES. Results filed as inconclusive are left out. Activity calls are given as the source filed them. Calls come from the whole dose curve; as a rule, active = well fitted curve in the direction sought with a large enough effect; inconclusive = small, poorly fitted or top-dose-only effect, or another doubt; inactive = no such curve, though single readings can be large; an effect the other way counts as inactive or inconclusive.

For `C=C(C)[C@H]1Cc2c(ccc3c2O[C@@H]2COc4cc(OC)c(OC)cc4[C@@H]2C3=O)O1`, the Potency in [1] is 0.935 µM (active); in [2] it was 0.118 µM (active); in assay [3], 0.469 µM (active); in assay [4] it was 0.526 µM (active); in [5], 0.332 µM (active); in assay [6], 0.296 µM (active).
Take `CC1=C2C[C@@H]3[C@@H](CC=C4C[C@@H](O)CC[C@@]43C)[C@@H]2CC[C@]12O[C@H]1C[C@H](C)CN[C@H]1[C@H]2C`: in assay [1], the Potency was 10.5 µM (active). In addition, the Potency entry in assay [3], in [4], in assay [5] and in assay [6] was “inactive” in each case.
As for `COC[C@@H](NC(C)=O)C(=O)NCc1ccccc1`, the Potency result in [1], in assay [2], in assay [3], in [5] and in assay [6] was “inactive” each time.
For `Cn1c(CCCC(=O)O)nc2cc(N(CCCl)CCCl)ccc21`, the Potency was 16.6 µM (active) in [1] and 1.18 µM (active) in assay [2]. For the same compound, the Potency result in assay [5] and in assay [6] was “inactive” in each case.
For the compound `Cc1sc2c(c1C)C(c1ccc(Cl)cc1)=N[C@@H](CC(=O)OC(C)(C)C)c1nnc(C)n1-2`, the Potency was 0.332 µM (active) in assay [1]; 0.743 µM (active) in assay [2]; 0.0833 µM (active) in assay [3]; 0.209 µM (active) in [4]; 0.0418 µM (active) in [5]; 0.132 µM (active) in assay [6].
As to `C[C@@H]1[C@@H](C(=O)C[C@H]2O[C@@H]3O[C@]4(C)CC[C@@H]5[C@H](C)CC[C@@H]([C@H]2C)[C@@]35OO4)O[C@@H]2O[C@]3(C)CC[C@H]4[C@H](C)CC[C@@H]1[C@@]24OO3`, the Potency in [2] was 0.235 µM (active); in assay [3] it was 0.0833 µM (active); in assay [4] it was 0.132 µM (active); in assay [5] it was 0.148 µM (active); in [6], 0.0418 µM (active).
Take `COc1ccc(C(=O)c2c(C)n(CCN3CCOCC3)c3ccccc23)cc1`: the Potency result in [2], in assay [3], in assay [4] and in [5] was “inactive” each time.
For `CN(C)CCN(C)CCc1ccc(Cl)c(Cl)c1`, the Potency result in assay [1], in [4], in assay [5] and in [6] was “inactive” throughout. For the same compound, the Potency in assay [3] was 20.9 µM (active).
For the compound `N[C@@H](Cc1ccc(N(CCCl)CCCl)cc1)C(=O)O`, the Potency is 20.9 µM (active) in assay [1]; 13.2 µM (active) in assay [2]; 18.7 µM (active) in [3]; 16.6 µM (active) in assay [4]; 18.7 µM (active) in assay [5]; 10.5 µM (active) in [6].
In the case of `COC1(CS(=O)c2ccccc2)CCN(CCc2c[nH]c3ccc(F)cc23)CC1` (stereo not given), the Potency entry in assay [1], in assay [4] and in [5] was “inactive” each time.
Take `O=C(O)C(=O)c1cn(Cc2ccccc2)c2ccc(-c3ccc(OC(F)(F)F)cc3)cc12`: the call in [7], in assay [8], in assay [9] and in assay [10] was inactive. The Potency entry in [1], in assay [3], in assay [4], in assay [5] and in assay [6] was “inactive” each time. Moreover, the Potency in [2] is 20.9 µM (active).
Take `COC[C@H]1OC(=O)c2coc3c2[C@@]1(C)C1=C(C3=O)C2CCC(=O)[C@@]2(C)C[C@H]1OC(C)=O` (stereo not given in full): the result in assay [7] and in [9] was inactive. In addition, the Potency is 11.8 µM (active) in assay [1]; 0.0469 µM (active) in [2]; 8.33 µM (active) in assay [3]; 1.48 µM (active) in assay [4]; 14.8 µM (active) in assay [5]; 4.69 µM (active) in assay [6].
Take `C[C@H]1O[C@@H](O[C@H]2[C@@H](O)C[C@H](O[C@H]3[C@@H](O)C[C@H](O[C@H]4CC[C@@]5(C)[C@H](CC[C@@H]6[C@@H]5CC[C@]5(C)[C@@H](C7=CC(=O)OC7)CC[C@]65O)C4)O[C@@H]3C)O[C@@H]2C)C[C@H](O)[C@@H]1O`: the call in assay [7], in [8], in [9] and in assay [10] was inactive.
For `CN1CCN(C(=O)O[C@H]2c3nccnc3C(=O)N2c2ccc(Cl)cn2)CC1`, the Potency result in assay [1], in assay [3] and in [6] was “inactive” each time.
Regarding `NCC1(CC(=O)O)CCCCC1`, the Potency entry in assay [1], in [3], in [4], in [5] and in [6] was “inactive” throughout.
As to `O=C1CC[C@@]2(O)[C@H]3Cc4ccc(O)c5c4[C@@]2(CCN3CC2CC2)[C@H]1O5`, the Potency entry in assay [1], in assay [4], in assay [5] and in [6] was “inactive” each time.
With `O=c1[nH]c2ccccc2n1CCCN1CCC(n2c(=O)[nH]c3cc(Cl)ccc32)CC1`, the Potency result in [1] was “inactive”. Also, the Potency in [6] is 20.9 µM (active).
With `C#CCN(C)[C@H](C)Cc1ccccc1`, the Potency result in assay [1], in assay [2], in assay [4], in assay [5] and in [6] was “inactive” throughout.
